# Test results as given in the supplement of paper PMC9135407.
# Values joined by “and” are separate entries in the source; they are usually repeats but may differ in a detail not shown here. Identical values can stand only once. Counter-ions that a name gives are not always drawn. Out of some 5,800 compounds screened, about 620 (11%) showed activity.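 Rule for the calls: active = score above a cut-off or among the top three wells of a plate; in these data no inactive exceeds 0.85.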 Many of the other results were omitted from the sample, so actives are more common in it than they were.
# Tested on: primary human hepatic stellate cells (donor 1)
# Assay: scaled lipid accumulation score (0 = DMSO-like, 1 = nortriptyline-like); higher = stronger HSC inactivation (lipid re-accumulation), active = hit call of the paper
# Conditions: 48 h
# [1] = library stock concentration: 1 mM
# [2] = library stock concentration: 3.33 mM
# [3] = library stock concentration: 10 mM
# [4] = library stock concentration: 400 uM
# [5] = library stock concentration: 2 mM
compound,measurement,setting,value
O=C(O)CCC/C=C\C[C@@H]1[C@@H](/C=C/[C@@H](O)COc2cccc(C(F)(F)F)c2)[C@H](O)C[C@@H]1O [Fluprostenol],scaled lipid accumulation score,[1],0.005 (inactive) and ≤ -0.021 (inactive)
Cn1c(=O)cc(N2CCC[C@@H](N)C2)n(Cc2cc(F)ccc2C#N)c1=O [Trelagliptin],scaled lipid accumulation score,[2],≤ -0.009 (inactive)
same,scaled lipid accumulation score,[3],≤ 0 (inactive)
O=C(O)CCC/C=C\C[C@H]1C(=O)C=C[C@@H]1/C=C/[C@@H](O)CCc1ccccc1 [17-phenyl trinor Prostaglandin A2],scaled lipid accumulation score,[1],≤ 0 (inactive)
Cc1cc([N+](=O)[O-])ccc1NS(=O)(=O)c1cc(Cl)ccc1Cl,scaled lipid accumulation score,[2],≤ -0.009 (inactive)
same,scaled lipid accumulation score,[3],0.147 (inactive)
Nc1nc2c(cnn2CCc2ccccc2)c2nc(-c3ccco3)nn12,scaled lipid accumulation score,[3],0.583 (inactive)
CCCCC[C@@](C)(O)/C=C/[C@H]1[C@H](O)CC(=O)[C@@H]1C/C=C\CCCC(=O)O [15(R)-15-methyl Prostaglandin E2],scaled lipid accumulation score,[1],≤ 0 (inactive)
CCCCC/C=C\C/C=C\C/C=C\C/C=C\CCCC(=O)O[C@@H](CO)COCCCCCCCCCCCCCCCC [1-Hexadecyl-2-arachidonoyl-glycerol],scaled lipid accumulation score,[1],0.044 (inactive)
CC(C)Oc1ccc(C(=O)N[C@H](CNC(=O)CN(C)C)Cc2ccc(-c3cn4cccc([C@H](C)O)c4n3)cc2)cc1Cl [listing 1 of 2 here],scaled lipid accumulation score,[2],0.464 (inactive)
CC(C)Oc1ccc(C(=O)N[C@H](CNC(=O)CN(C)C)Cc2ccc(-c3cn4cccc([C@H](C)O)c4n3)cc2)cc1Cl [listing 2 of 2 here],scaled lipid accumulation score,[3],0.882 (active)
CCCCCCCC/C=C\CCCCCCCC(=O)N[C@H](CO)Cc1ccc(O)cc1,scaled lipid accumulation score,[1],≤ 0 (inactive)
COCCOc1cc2ncnc(Cl)c2cc1OCCOC,scaled lipid accumulation score,[3],≤ 0 (inactive)
CN(C)C(=O)C(CCN1CCC(O)(c2ccc(Cl)cc2)CC1)(c1ccccc1)c1ccccc1 [Loperamide hydrochloride],scaled lipid accumulation score,,0.682 (inactive)
same,scaled lipid accumulation score,[3],0.699 (inactive) and 0.787 (inactive)
CN1CCC[C@@H]1CCO[C@](C)(c1ccccc1)c1ccc(Cl)cc1.O=C(O)/C=C/C(=O)O [Clemastine fumarate],scaled lipid accumulation score,[3],0.861 (active)
CN1CCC[C@@H]1CCO[C@](C)(c1ccccc1)c1ccc(Cl)cc1 [Clemastine fumarate] [listing 1 of 2 here],scaled lipid accumulation score,library stock concentration: 5.8 mM,0.885 (active)
CN1CCC[C@@H]1CCO[C@](C)(c1ccccc1)c1ccc(Cl)cc1 [Clemastine fumarate] [listing 2 of 2 here],scaled lipid accumulation score,,0.619 (inactive)
CSc1ccc2c(c1)N(CCC1CCCCN1C)c1ccccc1S2 (stereo not drawn) [Thioridazine HCl],scaled lipid accumulation score,library stock concentration: 5.4 mM,0.47 (inactive)
CN1[C@@H](CC(=O)c2ccccc2)CCC[C@H]1C[C@H](O)c1ccccc1 [alpha-Lobeline hydrochloride],scaled lipid accumulation score,[3],0.493 (inactive)
CN1[C@@H](CC(=O)c2ccccc2)CCC[C@H]1C[C@H](O)c1ccccc1,scaled lipid accumulation score,[3],≤ 0 (inactive)
CN1CCCC1CCOC(C)(c1ccccc1)c1ccc(Cl)cc1.O=C(O)/C=C/C(=O)O (stereo not drawn) [Clemastine fumarate],scaled lipid accumulation score,[3],0.942 (active)
CN1CCC[C@@H]1CCO[C@](C)(c1ccccc1)c1ccc(Cl)cc1 [Clemastine Fumarate],scaled lipid accumulation score,[2],0.249 (inactive)
same,scaled lipid accumulation score,[3],0.819 (inactive)
CN1[C@@H](CC(=O)c2ccccc2)CCC[C@H]1C[C@H](O)c1ccccc1 [Lobeline hydrochloride],scaled lipid accumulation score,[3],≤ 0 (inactive) and 0.256 (inactive)
CN1CCC[C@@H]1CCO[C@](C)(c1ccccc1)c1ccc(Cl)cc1 [Clemastine],scaled lipid accumulation score,[3],0.362 (inactive)
CSc1ccc2c(c1)N(CCC1CCCCN1C)c1ccccc1S2 (stereo not drawn) [Thioridazine hydrochloride],scaled lipid accumulation score,,0.711 (inactive)
same,scaled lipid accumulation score,library stock concentration: 4.9 mM,0.586 (inactive)
same,scaled lipid accumulation score,[3],0.072 (inactive) and 0.283 (inactive)
O=C(O)COCCN1CCN(C(c2ccccc2)c2ccc(Cl)cc2)CC1 (stereo not drawn) [Cetirizine DiHCl],scaled lipid accumulation score,[2],≤ 0 (inactive)
same,scaled lipid accumulation score,[3],≤ 0 (inactive)
O=C(O)COCCN1CCN([C@H](c2ccccc2)c2ccc(Cl)cc2)CC1,scaled lipid accumulation score,[3],≤ 0 (inactive)
CN(C)C(=O)C(CCN1CCC(O)(c2ccc(Cl)cc2)CC1)(c1ccccc1)c1ccccc1 [Loperamide HCl],scaled lipid accumulation score,[2],0.485 (inactive)
same,scaled lipid accumulation score,[3],0.611 (inactive)
O=C(O)COCCN1CCN(C(c2ccccc2)c2ccc(Cl)cc2)CC1 (stereo not drawn) [Cetirizine dihydrochloride],scaled lipid accumulation score,,0.024 (inactive)
same,scaled lipid accumulation score,[3],0.244 (inactive) and ≤ -0.001 (inactive)
O=C(O)COCCN1CCN(C(c2ccccc2)c2ccc(Cl)cc2)CC1 (stereo not drawn) [Cetirizine hydrochloride],scaled lipid accumulation score,[3],≤ -0.027 (inactive)
CN1[C@@H](CC(=O)c2ccccc2)CCC[C@H]1C[C@H](O)c1ccccc1 [Lobeline alpha (-) hydrochoride],scaled lipid accumulation score,,0.216 (inactive)
CN1[C@@H](CC(=O)c2ccccc2)CCC[C@H]1C[C@H](O)c1ccccc1 [Lobeline],scaled lipid accumulation score,library stock concentration: 5.9 mM,≤ -0.006 (inactive)
O=C(O)COCCN1CCN(C(c2ccccc2)c2ccc(Cl)cc2)CC1 (stereo not drawn) [Cetirizine],scaled lipid accumulation score,[3],≤ 0 (inactive)
"CCCCCCCCCC(=O)OCC(CO)OC(=O)CCCCCCCCC (stereo not drawn) [1,2-Didecanoyl-glycerol (10:0)]",scaled lipid accumulation score,[1],≤ -0.021 (inactive)
"CCCCCCCCCC(=O)OCC(CO)OC(=O)CCCCCCCCC (stereo not drawn) [1,2-Didecanoyl-sn-glycerol]",scaled lipid accumulation score,[1],≤ 0 (inactive)
CCCCCC(O)C=CC1CC2CC(C1CC=CCCCC(=O)O)C2(C)C [15(R)-Pinane Thromboxane A2],scaled lipid accumulation score,[1],≤ 0 (inactive)
Cc1onc(-c2ccccc2)c1-c1ccc(S(N)(=O)=O)cc1 [Valdecoxib],scaled lipid accumulation score,[2],≤ 0 (inactive)
same,scaled lipid accumulation score,[3],0.226 (inactive) and 0.088 (inactive)
Cc1onc(-c2ccccc2)c1-c1ccc(S(N)(=O)=O)cc1,scaled lipid accumulation score,[3],≤ 0 (inactive)
CCCCCCCCCCCCCCCC(=O)OC [Palmitic Acid methyl ester],scaled lipid accumulation score,[1],0.031 (inactive)
"O=P(O)(O)OC1C(O)C(OP(=O)(O)O)C(O)C(OP(=O)(O)O)C1O [D-myo-Inositol-1,3,5-triphosphate (sodium salt)]",scaled lipid accumulation score,[1],0.025 (inactive)
O=C(O)Cc1sc(-c2ccccc2)nc1-c1ccc(Cl)cc1 [Fentiazac],scaled lipid accumulation score,library stock concentration: 6.1 mM,0.006 (inactive)
CCCCC[C@H](O)/C=C/[C@H]1CCC(=O)[C@@H]1CCCCCCC(=O)O [11-deoxy Prostaglandin E1],scaled lipid accumulation score,[1],0.015 (inactive)
CC(C)=CCC[C@](C)(O)C1CC=C(C)CC1 (stereo partly drawn) [Bisabolol],scaled lipid accumulation score,[3],0.049 (inactive)
Cl.Cl.NC1(c2ccc(-c3nc4ccn5c(=O)[nH]nc5c4cc3-c3ccccc3)cc2)CCC1 [listing 1 of 2 here],scaled lipid accumulation score,[2],1.35 (active)
same,scaled lipid accumulation score,[3],1.02 (active)
Cl.Cl.NC1(c2ccc(-c3nc4ccn5c(=O)[nH]nc5c4cc3-c3ccccc3)cc2)CCC1 [listing 2 of 2 here],scaled lipid accumulation score,[4],1.07 (active)
same,scaled lipid accumulation score,[5],1.23 (active)
"O=C1C(=Cc2ccc(O)cc2)C2=Nc3ccccc3C2=C1C1=C2C(=Nc3ccccc32)C(=Cc2ccc(O)cc2)C1=O [Scytonemin, Lyngbya sp.]",scaled lipid accumulation score,[2],≤ 0 (inactive)
COc1ccc2cc(C(C)C(=O)O)ccc2c1 (stereo not drawn) [Naproxen(+)],scaled lipid accumulation score,library stock concentration: 8.7 mM,0.014 (inactive)
same,scaled lipid accumulation score,[3],≤ 0 (inactive)
CCCCCC(=O)CC[C@@H]1[C@@H](C/C=C\CCCC(=O)OC(C)C)[C@@H](O)C[C@H]1O,scaled lipid accumulation score,[1],≤ 0 (inactive)
Nc1nc2[nH]c(=O)[nH]c2c(=O)[nH]1 [8-hydroxy Guanine (hydrochloride)],scaled lipid accumulation score,[1],≤ 0 (inactive)
CCCCC1C(=O)CCC2C(CCCCCCC(=O)O)C(=O)CC12 (stereo not drawn) [Bicyclo Prostaglandin E1],scaled lipid accumulation score,[1],≤ 0 (inactive)
CC(C)c1ccc2c(c1)CC[C@H]1[C@](C)(CN)CCC[C@]21C [Lylamine hydrochloride],scaled lipid accumulation score,[3],0.527 (inactive)
CC(C)c1ccc2c(c1)CC[C@H]1[C@](C)(CN)CCC[C@]21C.Cl [Leelamine (hydrochloride)],scaled lipid accumulation score,[1],0.297 (active)
CCCCCCCCCCCC(=O)NC[C@]1(C)CCC[C@]2(C)c3ccc(C(C)C)cc3CCC12 (stereo partly drawn) [Lauric Acid Leelamide],scaled lipid accumulation score,[1],0.012 (inactive)
CN(C)C(=O)c1ccc(S(=O)(=O)c2ccc(NC(=O)C(C)(O)C(F)(F)F)c(Cl)c2)cc1 (stereo not drawn),scaled lipid accumulation score,[2],≤ -0.009 (inactive)
same,scaled lipid accumulation score,[3],≤ 0 (inactive)
"CCCC/C=C/C=C/C=C\CCCCCCCC(=O)O [9(Z),11(E),13(E)-Octadecatrienoic Acid]",scaled lipid accumulation score,[1],≤ 0 (inactive)
Cc1ccc(NC(=O)Nc2cc(C(F)(F)F)ccc2F)cc1Nc1ccc2c(c1)NC(=O)/C2=C\c1ccc[nH]1,scaled lipid accumulation score,library stock concentration: 80 uM,0.038 (inactive)
same,scaled lipid accumulation score,[4],0.353 (inactive)
Cc1ccc(NC(=O)Nc2cc(C(F)(F)F)ccc2F)cc1Nc1ccc2c(c1)NC(=O)C2=Cc1ccc[nH]1,scaled lipid accumulation score,[5],1.14 (active)
same,scaled lipid accumulation score,[3],1.61 (active)
O=C1Nc2ccc(-c3cccnc3)cc2/C1=C/c1ccc[nH]1 [JAK3 Inhibitor VI],scaled lipid accumulation score,[2],≤ 0 (inactive)
"CCCCc1c(-c2ccc(OC)cc2)[nH]c2nccnc12 [Aloisine, RP106]",scaled lipid accumulation score,[2],0.036 (inactive)
N#C/C(=C(/N)Sc1ccccc1N)c1cccc(C(O)c2ccncc2)c1 (stereo not drawn) [MEK Inhibitor I],scaled lipid accumulation score,[2],≤ 0 (inactive)
NC(=O)N1c2ccccc2C=Cc2ccccc21,scaled lipid accumulation score,[3],≤ 0 (inactive)
NC(=O)N1c2ccccc2C=Cc2ccccc21 [Carbamazepine],scaled lipid accumulation score,,≤ 0 (inactive)
same,scaled lipid accumulation score,[2],0.025 (inactive)
same,scaled lipid accumulation score,[3],≤ 0 (inactive) and 0.28 (inactive)
CN1CCN(CCCN2c3ccccc3Sc3ccc(Cl)cc32)CC1 [Prochlorperazine dimaleate],scaled lipid accumulation score,,0.696 (inactive)
same,scaled lipid accumulation score,[3],0.815 (inactive)
Cl.Cl.OCCN1CCN(CCCN2c3ccccc3C=Cc3ccccc32)CC1 [Opipramol dihydrochloride],scaled lipid accumulation score,[3],0.885 (active)
OCCN1CCN(CCCN2c3ccccc3Sc3ccc(Cl)cc32)CC1,scaled lipid accumulation score,[3],0.962 (active)
OCCN1CCN(CCCN2c3ccccc3Sc3ccc(Cl)cc32)CC1 [Perphenazine] [listing 1 of 2 here],scaled lipid accumulation score,[3],0.916 (active)
CN1CCN(CCCN2c3ccccc3Sc3ccc(Cl)cc32)CC1 [Prochlorperazine edisylate],scaled lipid accumulation score,library stock concentration: 3.5 mM,0.713 (inactive)
same,scaled lipid accumulation score,[3],0.523 (inactive)
OCCN1CCN(CCCN2c3ccccc3Sc3ccc(Cl)cc32)CC1 [Perphenazine] [listing 2 of 2 here],scaled lipid accumulation score,,0.75 (inactive)
same,scaled lipid accumulation score,library stock concentration: 5 mM,0.605 (inactive)
same,scaled lipid accumulation score,[3],0.329 (inactive)
